Data reported in PubChem BioAssay (Tox21).
Inconclusive results are not listed. A call without a number means that no potency is given here. Active and inactive are the calls of the source. Unless noted, the call rests on the fitted dose curve; in most records, active means well fitted curve in the direction sought with a large enough effect in the repeat runs; inconclusive means weak or mixed curves; inactive means no such curve, though single readings can be large; an effect the other way counts as inactive or inconclusive.

How the values were obtained:
[1] = qHTS assay to identify small molecule antagonists of the retinoid acid receptor (RAR) signaling pathway - cell viability counter screen (AID 1159551); conditions: C3RL4 cells viability, ATP luminescence (CellTiter-Glo), 6 h; series mostly up to 92.4 µM; further: nearly all actives have a fitted effect of over 35% in size; further: potency means the concentration at half of the fitted maximal effect
Outline: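 C3RL4 RARE-luciferase line; cpds + retinol 1 uM final, 6 h, 37 C/5% CO2; CellTiter-Glo ATP luminescence, 30 min RT.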

[2] = qHTS assay to identify small molecule antagonists of the estrogen related receptor (ERR) signaling pathway from Tox21 library - cell viability counter screen (AID 1224834); conditions: ERR reporter cells viability, CellTiter-Fluor, 17.5 h; series mostly up to 92.4 µM; further: nearly all actives have a fitted effect of over 30% in size; further: potency means the concentration at half of the fitted maximal effect
Outline: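 Multiplexed viability counter screen in ERR cells: 17.5 h compound exposure at 37 C, CellTiter-Fluor added, 30 min at 37 C/5% CO2, fluorescence read.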

[3] = target: Luciferin 4-monooxygenase (Photinus pyralis) (UniProt P08659); assay: qHTS assay to identify small molecule inhibitors of firefly luciferase (AID 1224835); further: nearly all actives have a fitted effect of over 25% in size; further: potency means the concentration at half of the fitted maximal effect; conditions: purified P. pyralis luciferase, luminescence inhibition; series mostly up to 115 µM
Sequence of Luciferin 4-monooxygenase (Photinus pyralis) (P08659 whole entry, looked up): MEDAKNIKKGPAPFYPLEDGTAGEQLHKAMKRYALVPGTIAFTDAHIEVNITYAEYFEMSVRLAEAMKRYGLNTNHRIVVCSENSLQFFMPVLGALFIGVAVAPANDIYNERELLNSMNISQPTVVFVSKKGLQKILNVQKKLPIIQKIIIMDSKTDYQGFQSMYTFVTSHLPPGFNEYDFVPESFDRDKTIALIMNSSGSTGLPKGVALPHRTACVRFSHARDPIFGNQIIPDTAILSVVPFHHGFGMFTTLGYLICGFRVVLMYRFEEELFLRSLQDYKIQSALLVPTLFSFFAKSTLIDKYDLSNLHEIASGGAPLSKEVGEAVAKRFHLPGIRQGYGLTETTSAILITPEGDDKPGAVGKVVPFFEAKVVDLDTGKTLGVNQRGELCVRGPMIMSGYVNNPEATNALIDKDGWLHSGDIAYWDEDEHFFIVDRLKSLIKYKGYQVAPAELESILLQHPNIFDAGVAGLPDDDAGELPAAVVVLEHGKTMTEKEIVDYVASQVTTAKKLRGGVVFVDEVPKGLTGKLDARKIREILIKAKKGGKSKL
Outline: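 Biochemical qHTS: compounds run as interplate titrations against purified firefly enzyme, with D-luciferin and ATP each at its KM concentration. Light output recorded by CCD imaging.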

[4] = qHTS assay to identify small molecule agonists of the constitutive androstane receptor (CAR) signaling pathway - cell viability counter screen (AID 1224836); conditions: HepG2-CYP2B6-hCAR viability, CellTiter-Fluor, 23 h, PK11195 added to every well; series mostly up to 92.4 µM; further: nearly all actives have a fitted effect of over 45% in size
Outline: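 HepG2-CYP2B6-hCAR, 2500 cells/well, 4 h pre-incubation; cpd 15 conc + PK11195 0.75 uM final; 23 h, 37 C/5% CO2; CellTiter-Fluor, fluorescence.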

[5] = qHTS assay to identify small molecule antagonists of the estrogen related receptor signaling pathway with the pleiotropic PPARgamma coactivator (PGC) from Tox21 10K library - cell viability counter screen (AID 1224840; active means well fitted cell-killing curve with a large enough effect in the repeat runs, not every such curve was filed as active; further: nearly all actives have a fitted effect of over 40% in size; further: potency means the concentration at half of the fitted maximal effect); conditions: PGC/ERR reporter cells viability, CellTiter-Fluor, 17.5 h; series mostly up to 92.4 µM
Outline: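 Fluorescence read-out of CellTiter-Fluor viability reagent, added after cells had been exposed to compound in DMSO for 17.5 h at 37 C; 30 min development at 37 C/5% CO2. Cells: PGC/ERR line, 2,000/well.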

[6] = qHTS assay to identify small molecule antagonists of the estrogen related receptor signaling pathway with the pleiotropic PPARgamma coactivator (PGC) from Tox21 10K library (AID 1224841; call rule not given here; further: actives are mostly falling curves and most rising ones were filed inactive; nearly all actives have a fitted effect of over 50% in size; further: potency means the concentration at half of the fitted maximal effect); conditions: PGC/ERR reporter cell line, ONE-Glo luciferase, 18 h; series mostly up to 92.4 µM
Outline: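 Luminescence read-out (One-Glo luciferase reagent, 30 min at room temperature) from PGC/ERR cells exposed to DMSO-dissolved test compounds for 18 h at 37 C; cells, 2,000 per well, had been preincubated 6 h before compound transfer.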

[7] = qHTS assay to identify small molecule agonists of the estrogen related receptor signaling pathway with the pleiotropic PPARgamma coactivator (PGC) from Tox21 10K library (AID 1224842); conditions: PGC/ERR reporter cell line, luciferase ONE-Glo, 18 h; series mostly up to 92.4 µM; further: nearly all actives have a fitted effect of over 15% in size
Outline: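 PGC/ERR reporter cell line, 2,000 cells per well, incubated 6 h at 37 C before 23 nL compound in DMSO was added. After 18 h at 37 C, One-Glo luminescence read following 30 min at room temperature.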

[8] = qHTS assay to identify small molecule antagonists of the retinoic acid receptor (RAR) signaling pathway (AID 1159552; further: nearly all actives have a fitted effect of over 50% in size; further: potency means the concentration at half of the fitted maximal effect); conditions: C3RL4 RARE luciferase reporter, retinol-stimulated, 6 h; series mostly up to 92.4 µM
Outline: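 Cells of the C3RL4 line were seeded, incubated overnight, then dosed with compounds in DMSO followed immediately by retinol (1 uM final). Six hours later luciferase detection reagent went in; signal was measured after 30 min at RT.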

[9] = target: Nuclear receptor subfamily 1 group I member 3 (Homo sapiens) (UniProt Q14994); assay: qHTS assay to identify small molecule antagonists of the constitutive androstane receptor (CAR) signaling pathway (AID 1224838); conditions: HepG2-CYP2B6-hCAR luciferase, CITCO-stimulated, 24 h; series mostly up to 92.4 µM;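 further: HepG2 cells stably expressing hCAR with CYP2B6 luciferase reporter stimulated by CITCO; nearly all actives have a fitted effect of over 40% in size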; further: potency means the concentration at half of the fitted maximal effect
Sequence of Nuclear receptor subfamily 1 group I member 3 (Homo sapiens) (Q14994 whole entry, looked up): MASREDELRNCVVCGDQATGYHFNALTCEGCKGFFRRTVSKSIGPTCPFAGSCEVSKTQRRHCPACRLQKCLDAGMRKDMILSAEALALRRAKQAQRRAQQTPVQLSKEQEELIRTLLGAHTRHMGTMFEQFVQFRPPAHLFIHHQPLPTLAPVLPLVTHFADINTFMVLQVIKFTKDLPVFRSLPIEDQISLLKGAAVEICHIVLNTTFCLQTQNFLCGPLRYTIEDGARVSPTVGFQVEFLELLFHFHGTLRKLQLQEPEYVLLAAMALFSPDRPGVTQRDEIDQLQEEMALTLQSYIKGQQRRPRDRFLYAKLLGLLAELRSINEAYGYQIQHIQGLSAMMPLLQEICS
Outline: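 Read-out: ONE-Glo luciferase luminescence after 30 min at room temperature. HepG2-CYP2B6-hCAR double-stable cells, compounds in 15-point titration plus 50 nM CITCO final, 24 h at 37 C/5% CO2.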

[10] = qHTS assay to identify small molecule agonists of the retinoic acid receptor (RAR) signaling pathway (AID 1159553); conditions: C3RL4 RARE luciferase reporter, agonist, 6 h; series mostly up to 73.3 µM
Outline: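 RARE-luc C3RL4 cells; overnight attachment 37 C/5% CO2; compound (DMSO) 6 hr; luciferase reagent, 30 min RT; luminescence read-out.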

[11] = qHTS assay to identify small molecule antagonists of the constitutive androstane receptor (CAR) signaling pathway - cell viability counter screen (AID 1224837); conditions: HepG2-CYP2B6-hCAR viability, CellTiter-Fluor, 23 h, co-treated with 50 nM CITCO; series mostly up to 92.4 µM; further: nearly all actives have a fitted effect of over 45% in size; further: potency means the concentration at half of the fitted maximal effect
Outline: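 Read-out: CellTiter-Fluor fluorescence after 23 hr at 37 C/5% CO2. Cells: HepG2 double-stable for hCAR and CYP2B6-2.2kb. Compounds tested at 15 concentrations in the presence of CITCO, final concentration 50 nM.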

[12] = target: Nuclear receptor subfamily 1 group I member 3 (Homo sapiens) (UniProt Q14994); assay: qHTS assay to identify small molecule agonists of the constitutive androstane receptor (CAR) signaling pathway (AID 1224839); conditions: HepG2 hCAR CYP2B6-luciferase, agonist mode, 24 h; series mostly up to 92.4 µM; further: nearly all actives have a fitted effect of over 15% in size; further: potency means the concentration at half of the fitted maximal effect
Outline: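 HepG2-CYP2B6-hCAR cells, 2500/well, 4 h pre-incubation; compounds 15 conc.; PK11195 0.75 uM final; 24 h, 37 C/5% CO2; ONE-Glo luciferase read.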

Row | SMILES | Potency [1] | Potency [2] | Potency [3] | Potency [4] | Potency [5] | Potency [6] | Potency [7] | Potency [8] | Potency [9] | Potency [10] | Potency [11] | Potency [12]
1 | S=C=NCc1ccccc1 | inactive | inactive | inactive | inactive | inactive | inactive | inactive |  |  |  |  | 
2 | COP(=S)(OC)Oc1ccc([N+](=O)[O-])cc1Cl | inactive | 48.6 µM (active) | 35.6 µM (active) |  |  |  | inactive | inactive | inactive |  |  | 
3 | Nc1ccc(N=Nc2ccc(-c3ccc(N=Nc4c(S(=O)(=O)O)cc5cc(S(=O)(=O)O)c(N=Nc6ccccc6)c(O)c5c4N)cc3)cc2)c(N)c1 | 15.7 µM (active) | 31.3 µM (active) | 20.4 µM (active) | inactive | 35.1 µM (active) |  |  |  | inactive |  |  | 
4 | CCCCc1c(C)nc(NCC)nc1OS(=O)(=O)N(C)C | inactive |  | inactive | inactive |  | 48.6 µM (active) | inactive |  | inactive | inactive |  | 
5 | CCCN(CC1CC1)c1c([N+](=O)[O-])cc(C(F)(F)F)cc1[N+](=O)[O-] | inactive | inactive | inactive | inactive | inactive |  |  |  | inactive | inactive | inactive | 
6 | C/C(=C\c1ccccc1)[N+](=O)[O-] | inactive | 27.3 µM (active) |  |  |  | 30.6 µM (active) | inactive |  | 24.3 µM (active) |  | 30.6 µM (active) | inactive
7 | C=CC[C@]1(O)CC[C@H]2[C@@H]3CCC4=CC(=O)CCC4=C3C=C[C@@]21C | 33.5 µM (active) |  | inactive |  | inactive |  | inactive |  |  |  |  | 
8 | O=[N+]([O-])C(Br)(CO)CO |  | inactive |  | inactive |  | inactive |  |  |  |  |  | inactive
9 | N#Cc1cc(I)c(O)c(I)c1 | inactive |  |  |  |  | 30.6 µM (active) | inactive |  | 61.1 µM (active) | inactive |  | inactive
10 | O=C(Nc1ccccc1)Nc1cnns1 | inactive |  |  |  | inactive | inactive | inactive |  | inactive | inactive |  | 
11 | Clc1ccc(C(OCCN2CCCCC2)c2ccccc2)cc1 (centres undefined) | inactive |  | inactive | inactive | inactive | inactive | inactive |  | inactive |  | inactive | inactive
12 | CO/N=C(/C(=O)OC)c1ccccc1COc1ccccc1C |  | inactive | inactive |  | inactive |  | inactive | 7.7 µM (active) | inactive | inactive | inactive | 7.7 µM (active)
